Laboratory results published in PubChem BioAssay (NCI).
Compounds without any hit were thinned out: in the full panel of roughly 79,000, 15% have a hit. The source made the active and inactive calls. Cut-off read from the data, not from the text of the source: active = growth inhibition above about 70%; inactive = the rest.

Tests used:
[1] = NCI Yeast Anticancer Drug Screen. Data for the rad50 strain (AID 155);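 note: 0% = growth of vehicle-only cultures of the same strain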; conditions: S. cerevisiae rad50 strain growth inhibition, active compounds read high
Summary of the method: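 Inhibition values express reduced yeast growth in compound-treated cultures relative to vehicle-treated controls.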

[2] = NCI Yeast Anticancer Drug Screen. Data for the mec2-1 strain (AID 157); conditions: S. cerevisiae mec2-1 strain, active compounds read high
Summary of the method: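 Using mec2-1 yeast: add compound, measure growth, express inhibition versus vehicle-treated cultures.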

[3] = NCI Yeast Anticancer Drug Screen. Data for the sgs1 mgt1 strain (AID 161);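 note: 0% = growth of cultures given vehicle only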; conditions: S. cerevisiae sgs1 mgt1 strain, active compounds read high
Summary of the method: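 Compounds are added to genetically altered yeast, and growth is compared with cultures given vehicle alone to give percent inhibition.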

[4] = NCI Yeast Anticancer Drug Screen. Data for the cln2 rad14 strain (AID 165);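 note: 0% = growth equal to vehicle treated cultures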; conditions: S. cerevisiae cln2 rad14 strain, active compounds read high
Summary of the method: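 Yeast strain cln2 rad14, bearing defects in cell cycle control and DNA repair, serves as the test system; values reflect growth inhibition compared with vehicle.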

[5] = NCI Yeast Anticancer Drug Screen. Data for the bub3 strain (AID 167); conditions: S. cerevisiae bub3 mutant strain, active compounds read high
Summary of the method: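 Steps: expose the mutant yeast strain to compound; grow alongside vehicle-treated cultures; measure growth; express inhibition against the vehicle cultures.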

[6] = NCI Yeast Anticancer Drug Screen. Data for the mlh1 rad18 strain (AID 175); conditions: S. cerevisiae mlh1 rad18 strain growth inhibition, active compounds read high
Summary of the method: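 Steps: expose repair-defective yeast to compound; measure growth; express inhibition against vehicle-treated controls.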

[7] = at 5.0 µM (retest, dose inferred, filed as 0.5)
[8] = at 50.0 µM (retest, dose inferred, filed as 5.0)

Measured: growth inhibition

Cc1ccc(O)c(Cc2cccc(Cl)c2)c1
inactive: [1]; [7] -2% | [2]; [7] -7% | [3]; [7] -2% | [4]; [7] -21% | [5]; [7] -22% | [6]; [7] 0%
active: [1]; [8] 99% | [1]; at 50.0 µM 99.3% | [2]; [8] 99% | [2]; at 50.0 µM 99.5% | [3]; [8] 99% | [3]; at 50.0 µM 99.5% | [4]; [8] 99% | [4]; at 50.0 µM 99% | [5]; [8] 99% | [5]; at 50.0 µM 99.3% | [6]; [8] 99% | [6]; at 50.0 µM 99.2%

CCN(CC)c1c(C(=O)/C=C/c2ccc(Cl)cc2)c(-c2ccccc2)nn(C)c1=O
active: [1]; [8] 85% | [1]; at 50.0 µM 82.5% | [2]; [8] 91% | [2]; at 50.0 µM 85.9% | [3]; [8] 73% | [3]; at 50.0 µM 81% | [4]; [8] 82% | [4]; at 50.0 µM 83.7% | [5]; [8] 92% | [5]; at 50.0 µM 84% | [6]; [8] 92% | [6]; at 50.0 µM 81.8%
inactive: [1]; [7] 18% | [2]; [7] 15% | [3]; [7] 14% | [4]; [7] 7% | [5]; [7] 8% | [6]; [7] 24%

CCC(c1ccccc1)N1C(=O)c2ccccc2S1(=O)=O (stereo not given)
active: [5]; at 50.0 µM 92.2%
inactive: [1]; [7] -3% | [1]; [8] -3% | [1]; at 50.0 µM 33.4% | [2]; [7] -2% | [2]; [8] 22% | [2]; at 50.0 µM 14.3% | [3]; [7] -1% | [3]; [8] -2% | [3]; at 50.0 µM 25.3% | [4]; [7] -6% | [4]; [8] -3% | [4]; at 50.0 µM -19.6% | [5]; [7] 23% | [5]; [8] 50% | [6]; [7] -3% | [6]; [8] -2% | [6]; at 50.0 µM 32.5%

COc1cc(OC(C)C)cc2c1C(=O)C(C(O)(O)C(F)(F)F)=CC2=O
inactive: [1]; [7] 0% | [2]; [7] 11% | [3]; [7] 2% | [3]; at 50.0 µM 47.7% | [4]; [7] 5% | [5]; [7] 6% | [6]; [7] -8%
active: [1]; [8] 84% | [1]; at 50.0 µM 72.4% | [2]; [8] 81% | [2]; at 50.0 µM 85.5% | [3]; [8] 78% | [4]; [8] 85% | [4]; at 50.0 µM 81.2% | [5]; [8] 88% | [5]; at 50.0 µM 82.9% | [6]; [8] 77% | [6]; at 50.0 µM 92.8%

O=C(Nc1ccccc1O)/C(Cl)=C/Cl
inactive: [1]; [7] -153% | [2]; [7] -47% | [3]; [7] -57% | [4]; [7] -67% | [5]; [7] -63% | [6]; [7] -134%
active: [1]; [8] 95% | [1]; at 50.0 µM 98.2% | [2]; [8] 97% | [2]; at 50.0 µM 97.8% | [3]; [8] 96% | [3]; at 50.0 µM 78.8% | [4]; [8] 95% | [4]; at 50.0 µM 93.5% | [5]; [8] 96% | [5]; at 50.0 µM 94.8% | [6]; [8] 96% | [6]; at 50.0 µM 99.3%

ClC1=C(Cl)C(Cl)(C(Cl)(Cl)Cl)C(Cl)=C1Cl
active: [1]; [7] 99% | [1]; [8] 98% | [1]; at 50.0 µM 99.6% | [2]; [7] 100% | [2]; [8] 99% | [2]; at 50.0 µM 99.6% | [3]; [7] 99% | [3]; [8] 98% | [3]; at 50.0 µM 99.7% | [4]; [7] 99% | [4]; [8] 98% | [4]; at 50.0 µM 99.4% | [5]; [7] 99% | [5]; [8] 98% | [5]; at 50.0 µM 99.7% | [6]; [7] 99% | [6]; [8] 98% | [6]; at 50.0 µM 99.4%

O=C1c2ccccc2C(=O)N1C(=NCc1ccccc1)c1ccccc1
inactive: [1]; [7] 7% | [1]; at 50.0 µM 64.2% | [2]; [7] 2% | [2]; [8] 68% | [2]; at 50.0 µM 63.4% | [3]; [7] 4% | [3]; [8] 42% | [3]; at 50.0 µM 64% | [4]; [7] 3% | [4]; [8] 64% | [4]; at 50.0 µM 5.55% | [5]; [7] -3% | [5]; [8] 66% | [5]; at 50.0 µM 55.2% | [6]; [7] 4%
active: [1]; [8] 70% | [6]; [8] 78% | [6]; at 50.0 µM 83.2%

CC(=O)Nc1nnc(-c2coc3ccccc3c2=O)s1
inactive: [1]; [7] 7% | [1]; [8] 0% | [1]; at 50.0 µM 50.9% | [2]; [7] 4% | [2]; [8] 3% | [2]; at 50.0 µM 6.25% | [3]; [7] 1% | [3]; [8] -3% | [3]; at 50.0 µM 20.4% | [4]; [7] 9% | [4]; [8] 1% | [4]; at 50.0 µM 10.7% | [5]; [7] 4% | [5]; [8] 1% | [5]; at 50.0 µM 15.4% | [6]; [7] 2% | [6]; [8] -4% | [6]; at 50.0 µM 12.1%

CN(C)c1ccc(C(=O)C2CCCC(C)(C)C2)cc1 (stereo not given)
active: [1]; at 50.0 µM 90.7% | [2]; [8] 78% | [2]; at 50.0 µM 93.5% | [3]; [8] 77% | [3]; at 50.0 µM 91.5% | [4]; at 50.0 µM 88.3% | [5]; at 50.0 µM 86.9% | [6]; at 50.0 µM 94.8%
inactive: [1]; [7] 22% | [1]; [8] 65% | [2]; [7] 24% | [3]; [7] 13% | [4]; [7] 7% | [4]; [8] 27% | [5]; [7] 57% | [5]; [8] 47% | [6]; [7] 24% | [6]; [8] 68%

Cc1ccc(C(=O)/C(Cl)=N/O)cc1
active: [1]; [8] 99% | [1]; at 50.0 µM 98.8% | [2]; [8] 100% | [2]; at 50.0 µM 99.1% | [3]; [8] 100% | [3]; at 50.0 µM 97.8% | [4]; [8] 99% | [4]; at 50.0 µM 78.7% | [5]; [8] 99% | [5]; at 50.0 µM 98.8% | [6]; [8] 99% | [6]; at 50.0 µM 98.5%
inactive: [1]; [7] 32% | [2]; [7] 10% | [3]; [7] 13% | [4]; [7] 0% | [5]; [7] 3% | [6]; [7] 27%
